Assay results published in the supplement of paper PMC12067093, “Discovery and optimisation of a covalent ligand for TRIM25 and its application to targeted protein ubiquitination” (Chemical Science, 2025).
Targets with the largest changes are over-represented here; the source holds about 21,000 in all.

Molecular target: HPRT1_P00492_66_EMGGHHIVALCVLK (UniProt P00492)
Assay: probe-labelled cysteine peptide fold change vs DMSO (competition) (log2 fold change); higher = less target engagement (more negative = stronger competition)
Conditions: THP-1, incubation time: 4 h
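Also: competitive chemoproteomic profiling in live THP-1 cells with an iodoacetamide desthiobiotin (IA-DTB) probe, comparing probe-labelled peptide intensities in compound-treated cells against DMSO-treated controls.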

Chain of UniProt P00492 (P00492 whole entry, looked up): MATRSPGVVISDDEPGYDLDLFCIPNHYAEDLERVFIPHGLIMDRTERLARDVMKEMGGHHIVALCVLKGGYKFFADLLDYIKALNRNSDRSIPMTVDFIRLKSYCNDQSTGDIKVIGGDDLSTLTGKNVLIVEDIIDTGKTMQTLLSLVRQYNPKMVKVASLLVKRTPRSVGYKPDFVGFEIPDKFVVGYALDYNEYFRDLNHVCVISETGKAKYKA

## CC1Cc2ccccc2N1C(=O)C1CCCN(C(=O)CCl)C1 (mixture of isomers) [TRIM25 ligand 11 (diastereomer mixture)]
10 µM
  probe-labelled cysteine peptide fold change: -0.135
50 µM
  probe-labelled cysteine peptide fold change: 0.123
